# Only some compounds are listed: those with a hit (about 1.4% of all), similar ones and a draw of the others.
# Sa RN4220 lethal: S. aureus RN4220 growth inhibition | OD600, 16 h | inhibition, % (concentration not given with the values) | hit rate 0.33% among 330,000 | AID 1259311; in the data active = inhibition above about 85%;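 also: plate controls were untreated cells for no effect and reference antibiotic for full effect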
# Mtb hypoxia rep: Mtb hypoxia fluorescent reporter inhibition; fluorescence inhibition, % (test concentration not listed); hit rate 0.1% among 300,000; M. tuberculosis hypoxia-regulated fluorescent reporter, fluorescence; in the data active = fluorescence inhibition mostly above about 23%, no sharp cut-off; inactive = mostly below about 17%
# CCHFV vOTU inh: blocks the CCHF virus ovarian tumor domain protease; CCHFV vOTU protease, Pep-AMC fluorescence; inhibition, % at 11.5 µM; hit rate 0.55% among 370,000; AID 651958; in the data active = inhibition above about 30%; also: 0% = vehicle wells with enzyme and 100% = no enzyme wells
# PriA SSB inh: K. pneumoniae PriA-SSBct interaction inhibition | inhibition, % at 33 µM | hit rate 0.6% among 430,000 | AlphaScreen SSBct-PriA binding, biotinylated peptide; in the data active = inhibition mostly above about 37%, no sharp cut-off; inactive = mostly below about 20%;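 also: plate controls were negative control peptide for no effect and reference peptide for full effect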
# ugtP null kill: kills S. aureus RN4220 lacking UgtP | S. aureus RN4220 ugtP deletion, OD600 growth, 16 h | growth inhibition, % (test concentration not listed) | hit rate 0.54% among 330,000; in the data active = growth inhibition above about 68%;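 also: plate controls were untreated wells for no effect and antibiotic for full effect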
# * hit, by the source's call; i = inactive; / = no result shown; + = active, no number.
SMILES,Sa RN4220 lethal,Mtb hypoxia rep,CCHFV vOTU inh,PriA SSB inh,ugtP null kill
Cc1ccccc1OCC(=O)NCC(C)(O)c1ccco1 (centres undefined),/,/,/,-12,/
Cc1ccc(C(NC(=O)C(C)C)c2cc([N+](=O)[O-])c3cccnc3c2O)cc1 (centres undefined),92*,6,16,21,95*
Cc1ccc(C(=O)NC(=Cc2cccs2)C(=O)NCc2ccco2)cc1,8,4,/,/,0
CC(=NNC(=O)c1ccc(Cl)cc1)c1ccccn1,/,/,/,45*,/
NC(=S)N/N=C(\c1ccccc1)c1ccccn1,/,/,/,+,/
[O-]c1ccccc1-[n+]1c(-c2ccccc2)cc(-c2ccccc2)cc1-c1ccccc1,101*,/,6,/,100*
COc1cc(Sc2ccc(C)cc2)c(OC)cc1N,-3,1,7,79*,-1
CCCCNc1c([N+](=O)[O-])cc(C(=O)O)cc1[N+](=O)[O-],9,-6,-11,-1,8
CCOc1cc(C=NNc2ccc([N+](=O)[O-])cc2)ccc1OCC(=O)Nc1ccc(C)c(C)c1,-27,-1,/,-14,-26
CN1C(=CC=NNC(=O)c2ccccc2Br)C(C)(C)c2ccccc21,-2,-4,/,/,88*
Brc1ccc(-n2cccc2C=Nn2cnnc2)cc1,0,/,/,12,3
CC1(C(=O)NCc2ccc(Cl)cc2)CCN1C(=O)Cc1cccc2ccccc12 (centres undefined),/,/,10,/,/
Cc1ccc(S(=O)(=O)N2CCOCC2)cc1C(=O)OCC(=O)NC1CC1,4,33*,-9,-6,10
CC(=O)/C(N=Nc1cc2c(cc1[N+](=O)[O-])OCCO2)=C(\C)O,1,-13,21,/,-4
CC(C)Nc1nc(-c2ccccc2)nnc1-c1ccccc1,2,10,-1,-4,2
COC(=O)c1ccc(S(=O)(=O)NCCn2ccnc2-c2ncccn2)cc1,/,/,/,96*,/
N#Cc1nc(-c2cccs2)oc1NCc1ccc2c(c1)OCO2,-5,/,-40,48*,10
CCOC(=O)c1c(N)sc(C(O)(C(F)(F)F)C(F)(F)F)c1-c1ccc(F)cc1,56,-3,12,1,1
NC(N)=NS(=O)(=O)c1ccc(NC(=S)NC(=O)Cc2ccc(Cl)cc2)cc1,4,5,-10,7,88*
Cc1cc(C=c2sc3nc4ccccc4n3c2=O)c(C)n1-c1ccc(C(=O)O)cc1,88,18,/,-5,100*
Clc1ccc(OCCCNCc2ccccc2)c2ccccc12,100*,12,15,7,95*
CCOC(=O)c1cnc(-n2[nH]c(C)c(Cc3ccccc3)c2=O)[nH]c1=O,27,18,2,84*,4
CC(C)(C)C(=O)NC(=S)NNC(=O)c1sc2ccccc2c1Cl,94*,-11,/,4,97*
CCCCCc1ccc(OCCCC[n+]2ccc(C)cc2)c(CCCCC)c1,99*,/,17,16,100*
COc1ccc2ccccc2c1-c1sc(Nc2ccccc2)n[n+]1-c1ccc(F)cc1,/,/,18,39*,/
SMILES,Sa RN4220 lethal,Mtb hypoxia rep,CCHFV vOTU inh,PriA SSB inh,ugtP null kill
CC(C(=O)NC1C(=O)N2C(C(=O)O)=C(CSc3nnnn3C)CSC12)n1cc(Cl)cn1 (centres undefined),100*,/,5,-4,100*
COc1ccc(-c2csc(NC(=O)/C=C/c3ccc([N+](=O)[O-])cc3)n2)cc1OC,/,/,/,69*,/
CCOC(=O)C1CCN(C2=C(NS(=O)(=O)c3ccc(Cl)cc3)C(=O)c3ccccc3C2=O)CC1,25,6,4,12,-7
COC(=O)[C@@H]1C[C@@]2(O)[C@@H](O)[C@@H](O)[C@@H](O)C[C@H]2N1Cc1cc(OC)cc(OC)c1,/,/,11,101*,/
CC(C)CC1CN=C(Nc2ccccc2)N1CC1CCC1 (centres undefined),4,5,/,/,-7
CCOC(=O)Nc1sc2c(c1C(=O)OCC)CCC2,-1,5,4,-20,61
CCCN1C(=O)C(C)(C)COc2cc(NS(=O)(=O)c3ccc(OC)c(Cl)c3)ccc21,/,/,/,3,/
CCOc1cc(C)c(S(=O)(=O)NCc2cccnc2)cc1C,/,/,/,-17,/
O=C(c1c[nH]c2ccccc12)N1CCC(CSCc2ccco2)CC1,/,/,/,35*,/
C[C@@H]1CN([C@H](C)CO)S(=O)(=O)c2ccc(Br)cc2O[C@@H]1CN(C)C(=O)NC1CCCC1,/,/,-1,/,/
COc1ccc(-c2nnc3sc(-c4ccccn4)nn23)cc1,9,/,/,56*,-8
COc1ccccc1NS(=O)(=O)c1ccc(N/N=C/c2ccccc2Cl)c([N+](=O)[O-])c1,/,/,/,i,/
CC1=[N+](C)c2c(ccc3cccnc23)C1(C)C,-3,-4,31*,0,10
COC(=O)c1ccc(-n2c(C)ccc2-c2ccccc2)cc1,0,11,-11,-4,97*
O=C(O)CCCN1C(=O)/C(=C\c2ccccc2OCc2ccccc2)SC1=S,27,-1,15,3,16
O=C(CCl)N(c1ccc(Cl)cc1)c1c[nH]c2ccccc12,90*,36*,6,-15,97*
O=[N+]([O-])c1ccccc1C=Nn1c(C2CCCCC2)n[nH]c1=S,6,13,/,13,-3
CC(C)c1nnc(NC(=O)COc2ccc(Cl)cc2Cl)s1,/,/,/,-10,/
CCOC(=O)C1CCN(c2c(C#N)cnc3ccc(Cl)cc23)CC1,/,/,/,-16,/
COC(=O)c1ccc(CSc2nc(C(F)F)cc(C)c2C#N)o1,6,-1,-8,-1,8
COc1ccc(CC(O)=C(C#N)c2nc3ccccc3s2)cc1,77,16,/,0,73
COc1ccc(N2CCN(C(=O)Oc3ccc([N+](=O)[O-])cc3)CC2)cc1,/,/,1,/,/
Oc1ccc(CNc2ncccn2)c2cccnc12,/,/,/,76*,/
O=C1OCCN1C(=O)[C@H]1[C@H](c2ccc([N+](=O)[O-])cc2)C(c2ccc(F)cc2)=NN1c1ccc(Br)cc1,0,-3,32*,22,4
COc1ccc(C(O)=C2C(=O)C(=O)N(CCCN(C)C)C2c2ccc(Cl)cc2)cc1OC (centres undefined),7,4,/,2,2
O=[N+]([O-])c1ccc(N2CCCC2)cc1N1CCCC1,7,13,6,47*,7
O=[N+]([O-])/C=C/c1cn(Cc2ccc(Cl)cc2)c2ccccc12,90*,11,13,-7,77

# Source: PubChem (several laboratories)
